Measurements taken from PubChem BioAssay (Tox21).
Values joined by “and” are separate entries in the source; they are usually repeats but may differ in a detail not shown here. Equal values may be shown once. Records with an inconclusive call do not appear. Entries that show only a call come without a potency. More than one record can exist for a structure, and the calls need not agree. Active and inactive are the calls of the source. Calls come from the whole dose curve.

What was measured:
[1] = molecular target: Acetylcholinesterase (Homo sapiens) (UniProt P22303); assay: Acetylcholinesterase (AChE) small molecule antagonists: colormetric cell-based qHTS assay (AID 1347395); note: nearly all actives have a fitted effect of over 30% in size
Outline: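 Quantitative HTS in attached SH-SY5Y cells: 30 min compound exposure, then 90 min with acetylthiocholine and DTNB at 37 C; colour from thiocholine reports AChE activity.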

[2] = molecular target: Acetylcholinesterase (Homo sapiens) (UniProt P22303); assay: Acetylcholinesterase (AChE) small molecule antagonists: enzyme-based qHTS assay (AID 1347397); details: Potency: AChE enzyme activity inhibition; outcome: AChE enzyme activity inhibition; note: nearly all actives have a fitted effect of over 55% in size; note: potency is the fitted concentration of half-maximal effect
Outline: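 Colorimetric DTNB read-out of thiocholine released from acetylthiocholine by recombinant human AChE (50 mU/mL as dispensed). Compounds were preincubated 30 min at RT before substrate/DTNB addition, with a 10 min RT reaction.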

[3] = molecular target: Acetylcholinesterase (Homo sapiens) (UniProt P22303); assay: Acetylcholinesterase (AChE) small molecule antagonists: fluorescence cell-based qHTS assay (AID 1347398); details: Potency: AChE activity; outcome: AChE activity; note: nearly all actives have a fitted effect of over 50% in size; note: potency is the fitted concentration of half-maximal effect
Outline: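 SH-SY5Y, 2,000 cells/well, attached overnight; cmpd 30 min 37 C; acetylthiocholine/Thiolite Green cocktail 40 min RT; fluorescence Ex/Em 490/520 nm.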

[4] = molecular target: Acetylcholinesterase (Homo sapiens) (UniProt P22303); assay: Acetylcholinesterase (AChE) small molecule antagonists: enzyme-based qHTS assay with human liver microsomes (AID 1347399); details: Potency: qHTS inhibition; outcome: qHTS inhibition; note: nearly all actives have a fitted effect of over 60% in size
Outline: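 Recombinant human AChE (50 mU/mL in the enzyme mix) and human liver microsomes (0.25 mg/mL final) were preincubated with compound and NADPH (0.25 mg/mL final) for 30 min at 37 C. Acetylthiocholine/DTNB was then added; thiocholine was read colorimetrically after 10 min at room temperature.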

Chain of Acetylcholinesterase (Homo sapiens) (P22303 whole entry, looked up): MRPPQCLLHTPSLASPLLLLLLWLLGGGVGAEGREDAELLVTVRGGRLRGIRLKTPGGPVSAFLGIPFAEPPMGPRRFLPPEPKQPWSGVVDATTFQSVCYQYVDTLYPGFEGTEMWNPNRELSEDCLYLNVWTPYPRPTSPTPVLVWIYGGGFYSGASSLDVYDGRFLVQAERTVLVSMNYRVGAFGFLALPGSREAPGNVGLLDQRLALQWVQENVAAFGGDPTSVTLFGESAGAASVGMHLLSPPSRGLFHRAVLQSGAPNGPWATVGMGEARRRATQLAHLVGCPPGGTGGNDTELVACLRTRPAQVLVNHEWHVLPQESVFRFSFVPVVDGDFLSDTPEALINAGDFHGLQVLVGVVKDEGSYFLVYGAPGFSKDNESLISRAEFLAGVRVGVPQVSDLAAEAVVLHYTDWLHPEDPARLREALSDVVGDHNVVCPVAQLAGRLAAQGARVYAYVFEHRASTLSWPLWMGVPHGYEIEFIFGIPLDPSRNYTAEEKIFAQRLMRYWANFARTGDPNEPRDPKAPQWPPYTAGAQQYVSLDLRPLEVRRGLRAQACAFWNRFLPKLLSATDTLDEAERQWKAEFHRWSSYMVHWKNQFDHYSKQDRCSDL

SMILES	activity, negative = inhibition [1]	activity change, negative = inhibition [2]	activity change, negative = inhibition [3]	activity change, negative = inhibition [4]	Potency [1]	Potency [2]	Potency [3]	Potency [4]
CCC(Cl)CC(Cl)C(Cl)C(Cl)C(Cl)C(C)Cl (stereo not given)	-0.388% [at 23.6 µM] (inactive)	-3.68% [at 23.6 µM] (inactive)	0.856% [at 23.8 µM] (inactive)	0.639% [at 23.6 µM] (inactive)				
Brc1nc2ccccc2s1					inactive	inactive	inactive	inactive
NNC(=O)c1ccncc1					inactive	inactive	inactive	inactive
CCCCCCCCCCC					inactive	inactive	inactive	inactive
O=C(O)Cc1ccccc1Oc1ccc(Cl)cc1Cl					inactive	inactive	inactive	inactive
[O-]/[N+](=N\O)c1ccccc1					inactive	inactive	inactive	inactive
NC[C@H](O)c1ccc(O)c(O)c1					inactive	inactive	inactive	inactive
CCc1ccc(C)cc1					inactive	inactive	inactive	inactive
O=C(Nc1ccccc1SSc1ccccc1NC(=O)c1ccccc1)c1ccccc1					inactive	inactive	inactive	inactive
O=C1CCC(=O)O1					inactive	inactive	inactive	inactive
CC(C)(CO)[C@@H](O)C(=O)NCCC(=O)O					inactive	inactive	inactive	inactive
O=C(O)CCCC[C@@H]1SC[C@@H]2NC(=O)N[C@@H]21					inactive	inactive	inactive	inactive
O=C(Nc1ccccc1)c1cc([N+](=O)[O-])ccc1Cl					inactive	inactive	inactive	inactive
Oc1c(Cl)cc(Cl)cc1Sc1cc(Cl)cc(Cl)c1O					inactive	40 µM (active) and 72.2 µM (active) and 56.4 µM (active)	inactive	inactive
COCCOCCOCCOCCO					inactive	inactive	inactive	inactive
CC(C)COC(=O)CCCCC(=O)OCC(C)C					inactive	inactive	inactive	inactive
NC(=O)COCCN1CCN(C(c2ccccc2)c2ccc(Cl)cc2)CC1 (stereo not given)					inactive	inactive	inactive	inactive
CC1CC(C)C(=O)C1=O (stereo not given)					inactive	inactive	inactive	inactive
C[N+](C)(C)CC[N+]1(C)Cc2c(Cl)c(Cl)c(Cl)c(Cl)c2C1					inactive	inactive	inactive	inactive
C=C(C)C(=O)OCCCCCCCCCCCCCCCCCC	0.231% [at 23.6 µM] (inactive)	0.946% [at 23.6 µM] (inactive)	2.72% [at 23.8 µM] (inactive)	0.563% [at 23.6 µM] (inactive)				

SMILES	activity, negative = inhibition [1]	activity change, negative = inhibition [2]	activity change, negative = inhibition [3]	activity change, negative = inhibition [4]	Potency [1]	Potency [2]	Potency [3]	Potency [4]
OC1CCCCC1					inactive	inactive	inactive	inactive
Cc1cc(O)c2c(c1)C(=O)c1cccc(O)c1C2=O					inactive	inactive	inactive	inactive
CCCCCCCCCC/C=C/C#N					inactive	inactive	inactive	inactive
C(=C(c1ccccc1)c1ccccc1)c1ccccc1					inactive	inactive	inactive	inactive
C/C=C(\C)C(C)=O					inactive	inactive	inactive	inactive
CC(C)OCC1CO1 (stereo not given)					inactive	inactive	inactive	inactive
O=c1ccc2ccccc2o1					inactive	inactive	inactive	inactive
CCCCN(CCN(CCCC)C(=O)N1CCOCC1)C(=O)N1CCOCC1					inactive	inactive	inactive	inactive
NNS(=O)(=O)c1ccc(Oc2ccc(S(=O)(=O)NN)cc2)cc1					inactive	inactive	inactive	inactive
CN(C)Cc1cc(CN(C)C)c(O)c(CN(C)C)c1					inactive	inactive	inactive	inactive
CCCCCC/C=C/C(=O)OC					inactive	inactive	inactive	inactive
CCO[Si](CCCN=C=O)(OCC)OCC					inactive	inactive	inactive	inactive
COc1ccccc1O					inactive	inactive	inactive	inactive
COCCCOc1cc(C[C@@H](C[C@H](N)[C@@H](O)C[C@H](C(=O)NCC(C)(C)C(N)=O)C(C)C)C(C)C)ccc1OC					inactive	inactive	inactive	inactive
Cc1cc(O)c(Cl)cc1C					inactive	inactive	inactive	inactive
CO[Si](CCCn1c(=O)n(CCC[Si](OC)(OC)OC)c(=O)n(CCC[Si](OC)(OC)OC)c1=O)(OC)OC					inactive	inactive	inactive	inactive
CC(C)n1nc(-c2cc3cc(O)ccc3[nH]2)c2c(N)ncnc21					inactive	inactive	inactive	inactive
COc1cc(Cl)ccc1Cl					inactive	inactive	inactive	inactive
CCN(CC)C(=O)c1cccc(C)c1					inactive	inactive	inactive	inactive
C=C(C)OC(C)=O					inactive	inactive	32.7 µM (active) and inactive	inactive

SMILES	activity, negative = inhibition [1]	activity change, negative = inhibition [2]	activity change, negative = inhibition [3]	activity change, negative = inhibition [4]	Potency [1]	Potency [2]	Potency [3]	Potency [4]
CC(C)Oc1ccccc1O					inactive	inactive	inactive	inactive
O=C(NCCCN1CCOCC1)c1ccc(Cl)cc1					inactive	inactive	inactive	inactive
CC(C)=CCC/C(C)=C/CC/C(C)=C/C(=O)OCC(=O)[C@@]1(O)CC[C@H]2[C@@H]3CCC4=CC(=O)C=C[C@]4(C)[C@H]3[C@@H](O)C[C@@]21C					inactive	inactive	inactive	inactive
NC(=O)NNC(N)=O					inactive	inactive	inactive	inactive
O=C(Cl)c1ccc(Cl)cc1Cl					inactive	inactive	inactive	inactive
CC(C)C1=CC2=CC[C@@H]3[C@](C)(CCC[C@@]3(C)C(=O)O)[C@H]2CC1					inactive	inactive	inactive	inactive
CC(=O)CC(=O)N(C)C					inactive	inactive	inactive	inactive
c1ccc(OCc2ccc(CCCN3CCOCC3)cc2)cc1					inactive	inactive	inactive	inactive
CC1=CC[C@H](CC=O)C1(C)C					inactive	inactive	inactive	inactive
O=C1NC(=O)[C@@]2(CCOc3ccc(F)cc32)N1					inactive	inactive	inactive	inactive
CC1C(C)(C)C2=C(C(=O)CCC2)C1(C)C (stereo not given)					inactive	inactive	inactive	inactive
Cc1cccc(C)c1NC(=O)CC12CCCN1CCC2					inactive	inactive	inactive	inactive
C=CC(=O)OCCOCCOCCOCCOC(=O)C=C					inactive	inactive	inactive	inactive
CC(COc1ccc(C(C)(C)C)cc1)OS(=O)OCCCl (stereo not given)					inactive	inactive	inactive	inactive
CC(O)CO (stereo not given)					inactive	inactive	inactive	inactive
O=C1CCCC1					inactive	inactive	inactive	inactive
O=C(CCc1ccc(O)cc1)c1c(O)cc(O)cc1O					inactive	57.7 µM (active)	inactive	inactive
CCOc1cc([N+](=O)[O-])c(OCC)cc1N1CCOCC1					inactive	inactive	inactive	inactive
CCCCCCCCCCCCc1ccc(O)cc1					inactive	63.3 µM (active)	inactive	inactive
CCCCCCCC1CCCC1=O (stereo not given)					inactive	inactive	inactive	inactive
